In PubChem BioAssay AID493200 (National Center for Advancing Translational Sciences (NCATS), 2011):
Results filed as inconclusive are left out. A number with no mark means an inactive call. Active and inactive are the calls of the source. The call rests on the fitted dose curve; in most records, active means well fitted activation curve with a large enough effect; inconclusive means small, poorly fitted or top-dose-only effect; inactive means no such curve, though single readings can be large or run the other way.

Experiment: qHTS Assay for Rab9 Promoter Activators: Initial hit validation from the primary screen; on activation: % of control where 0% means no effect
Settings: Huh7 Rab9 promoter luciferase reporter, 24 h; series mostly up to 46.1 µM; activation: at the top concentration
Summary of the method: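 Huh7 cells stably carrying a Rab9 promoter–luciferase construct, plated in reduced-serum medium with 10% FBS, rested 2 h, then exposed to compounds in DMSO for 24 h at 37C. Luminescence read 10 min after adding Amplite luciferase reagent.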
Potency means the concentration at half of the fitted maximal effect.

Compound	Potency	activation
CC(C)(C)C(=O)N/C(N)=N/c1nc2ccccc2o1	0.628 µM (active)	
C=CCc1ccc(OCCOCCNCCOC)c(OC)c1		-10.5%
COc1ccc(C(c2nnnn2CCc2ccccc2)N2CCN(C3CCCC3)CC2)cc1 (centres undefined)		-10.4%
Nc1nc(SCCO)[nH]c(=O)c1NC(=O)c1ccco1		6.14%
S=C1NCN(CCc2ccccc2)CN1Cc1ccccc1		-5.55%
CCOc1ccc(S(=O)(=O)NCc2ccccc2)cc1C(N)=O		-17.8%
COc1ccc(/C=C\c2onc(C)c2S(=O)(=O)N2CCC(C(=O)NCCC(C)C)CC2)cc1		-9.91%
CCN(C(=O)COC(=O)c1ccc(C=O)cc1)c1c(N)n(Cc2ccccc2)c(=O)[nH]c1=O		-4.81%
CC(=O)Nc1ccc(NC(=O)COc2ncnc3ccccc23)cc1		4%
Cc1ccc(CNC(=O)Nc2ccc(C)cc2)cc1	19.9 µM (active)	
Cc1nc(-c2ccccn2)sc1C(=O)Nc1ccc(F)cc1F	9.96 µM (active)	
C=CCOC(=O)N1CCN(c2cccc(C(F)(F)F)c2)CC1		-5.55%
Brc1ccccc1-c1nnc(CSc2nnc3sc4ccccc4n23)o1		11.5%
Cn1c(CCN2CCN(c3ccccc3)CC2)nc2cc(NC(=O)c3ccco3)ccc21		-5.18%
CC(=O)Nc1nnc(SCC(=O)NCCOc2ccccc2)s1		-3.72%
CN(C)C(=O)[C@H]1C[C@H]1[C@@H](O)[C@H](CO)NC(=O)[C@H](COCc1ccccc1)NC(=O)OC(C)(C)C		-1.21%
CC1=C(C(=O)OC2CCCC(C)C2)C(c2ccccc2)NC(=O)N1 (centres undefined)		-13.1%

Compound	Potency	activation
COc1ccccc1NC(=S)NCc1ccc(Cl)cc1		-1.84%
COc1ccc(NC(=O)Nc2ccc(Cc3ccncc3)cc2)cc1OC		-23.6%
CN(C)/C=N/c1c(C#N)cnn1-c1nc2ccccc2s1		15.4%
Cc1ccc(N=Cc2sc(O)c3ccccc23)c(C)c1	2.23 µM (active)	
CC1CCc2sc(C(=O)NNC(=S)NC3CC3)cc2C1 (centres undefined)	19.9 µM (active)	
COCCNC(=O)C1CCC(CNS(=O)(=O)c2ccc(F)cc2)CC1 (centres undefined)		-4.18%
CC(C)(C)NC(=S)NNC(=O)c1ccc2ncccc2c1	1.77 µM (active)	
N#C/C(=N\Nc1ccc(Cl)cc1)C(=N)N1CCCCC1	0.223 µM (active)	
Cc1cccc(NC(=O)CSc2nc3ccccc3o2)c1		7.11%
Cc1[nH]n(-c2cccc3ccccc23)c(=O)c1/C=N/c1sc2c(c1C#N)CCC2		6.46%
O=C(NCCc1c[nH]c2ccccc12)C(=O)NCC(c1ccco1)N1CCN(c2ccccc2F)CC1 (centres undefined)		-1.77%
CCCNC(=O)C1CCN(S(=O)(=O)c2ccc3[nH]c(=O)ccc3c2)CC1		-0.573%
CC1(C)CC(=O)c2c(O)c(-c3ccccc3)c(=O)n(-c3ccccc3)c2C1		-6.27%
Cc1cc(C)cc(N(CC(=O)NC2CCCC2)C(=O)CNC(=O)c2ccco2)c1		-0.368%
COc1ccc(NC(=O)CSc2ccc([N+](=O)[O-])cc2)cc1S(=O)(=O)N1CCOCC1		-11.1%
CCCc1cc(C(=O)Nc2ccccc2SC)no1	25 µM (active)	
Cc1ccc2c(c1)sc1nc(=O)n(-c3ccccc3)c(=O)n12	0.499 µM (active)	
